# Screening results (PubChem)
# In the library only some 3.9% were active in any assay of this set; here they are far more common.
# SARS 3CLpro inh-1 = SARS-CoV 3CLpro protease inhibition | 0.14% of 290,000 active | P0C6X7 | inhibition, % at 6 µM | recombinant SARS-CoV 3CLpro, quenched FRET peptide cleavage | AID 1706; in the data active = inhibition above about 12%
# Anthrax LF prot = inhibitors of Bacillus anthracis lethal factor protease. P15917. multiplex microsphere protease cleavage assay, LF. inhibition, % at 10 µM. 0.12% of 360,000 active. AID 588501; also: plate controls were buffer without enzyme for full effect and enzyme alone for no effect
# BoNT F protease = BoNT F light chain protease inhibition | 0.22% of 360,000 active | Multiplex microsphere protease cleavage assay, flow cytometry | inhibition, % at 10 µM; in the data active = inhibition above about 35%, passing the limit was not always enough; inconclusive = no clear call, values can overlap the other calls; also: plate controls were buffer without enzyme for full effect and enzyme alone for no effect
# Autofluor counter = counter-screen for toxin protease inhibitors: compound fluorescence. compound autofluorescence counterscreen, microsphere flow cytometry; stronger effect = higher value. fluorescence intensity (concentration not given with the values). 3.1% of 360,000 active. AID 624483; in the data active = fluorescence intensity above about 16000; inconclusive = no clear call, values can overlap the other calls
# DUSP3 inh = blocks human VHR1 dual specificity phosphatase; recombinant VHR phosphatase, pNPP absorbance; P51452; 0.52% of 290,000 active; inhibition, % at 13.3 µM; AID 1654; in the data active = inhibition above about 50%
# Target sequence (P51452 whole entry, looked up): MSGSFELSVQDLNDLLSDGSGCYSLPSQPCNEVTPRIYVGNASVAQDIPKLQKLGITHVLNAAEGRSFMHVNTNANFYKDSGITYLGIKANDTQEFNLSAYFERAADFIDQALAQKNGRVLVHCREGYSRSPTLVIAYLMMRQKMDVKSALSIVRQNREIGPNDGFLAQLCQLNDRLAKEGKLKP
# BoNT-A LC inh2 = BoNT A light chain protease inhibition; inhibition, % at 10 µM; AID 588499; 0.17% of 360,000 active; multiplex microsphere protease substrate cleavage, flow cytometry; also: plate controls were buffer without enzyme for full effect and enzyme alone for no effect
# SARS 3CLpro inh-2 = confirmation of SARS coronavirus 3C-like protease inhibitors; shares compounds with SARS 3CLpro inh-1; QFRET protease activity assay, 3CLpro; inhibition, % at 6 µM; 36% of 380 active; in the data active = inhibition above about 13%
# Active calls of the source: *; ? = inconclusive; . = no result given. Rule as the data show it, unless noted: active = inhibition above about 30%; inconclusive = no clear call, values can overlap the other calls; inactive = below that.
SMILES,SARS 3CLpro inh-1,Anthrax LF prot,BoNT F protease,Autofluor counter,DUSP3 inh,BoNT-A LC inh2,others
CCCCCC1CCC(c2ccc(/C(N)=N/O)cc2)CC1 (configuration not stated),-2,-8,?,3707,5,-2,
NC(=O)CCn1c(C(=O)c2cc(Cl)c(N)c(Cl)c2)c2ccccc2[n+]1[O-],30*,5,-2,2975,6,0,SARS 3CLpro inh-2=35*
COc1cccc(C(=O)COC(=O)CCC(=O)c2ccccc2)c1,5,-3,1,4290,-5,1,
CSc1ccccc1NS(=O)(=O)c1ccc2c(c1)OCCO2,0,-1,-1,20835*,-6,0,
O=C(c1ccc(Cl)cc1)C12CN3CN(CN(C3)C1)C2,-1,-2,-4,2998,9,0,
O=C(CCl)N=c1sccn1Cc1ccc(Cl)cc1Cl,33*,-5,1,4274,20,-1,SARS 3CLpro inh-2=63*
O=C(CCNS(=O)(=O)c1ccc(Br)cc1)NCc1ccc2c(c1)OCO2,2,-1,-3,24584*,15,-2,
COc1ccc2c(c1)CCc1c(C(=O)NCCN3CCOCC3)noc1-2,-5,-2,-7,10269,-19,0,
COc1cccc(C(C(=O)Nc2ccc(F)cc2)N(C(=O)Cn2nnc3ccccc32)C2CC2)c1 (configuration not stated),33*,0,-6,8864,27,1,SARS 3CLpro inh-2=37*
CCOC(=O)c1cnn(C)c1NC(=O)c1ccc(Cl)cc1Cl,2,-6,15,3529,16,2,
CCOC(=O)c1oc2nc(CC(C)C)c3c(c2c1N)CCCC3,13*,12,34,4034,4,0,SARS 3CLpro inh-2=3
COc1cccc(COC(=O)Cc2ccc(S(=O)(=O)N3CCOCC3)s2)c1OC,.,3,-4,7117,.,-4,
O=C(Cc1c(F)cccc1Cl)NCCCn1ccnc1,38*,-6,-4,7345,13,0,SARS 3CLpro inh-2=-5
OC[C@@H]1CN(CCN2CCOCC2)C[C@H](n2cnc3c(NC4CCCC4)ncnc32)O1,.,0,7,2784,.,0,
COC(=O)COc1ccc(S(=O)(=O)Nc2cc(OC)ccc2OC)cc1,1,.,.,.,22,.,
CCOc1cc(C(N)=O)cc(Br)c1OC,15*,10,-10,10317,9,0,SARS 3CLpro inh-2=-1
COc1cccc(NC(=O)c2ccc3c(O)c(S(=O)(=O)c4ccccc4)c(=O)[nH]c3c2)c1,8,-3,2,5110,-12,2,
Cc1cc(Cl)ccc1OC(C)C(=O)Nc1ccc(S(=O)(=O)Nc2cnc3ccccc3n2)cc1 (configuration not stated),12*,0,-1,2757,9,0,SARS 3CLpro inh-2=8
O=C(CCl)N=c1sccn1Cc1ccccc1Cl,41*,7,5,4674,17,0,SARS 3CLpro inh-2=58*
COc1ccc(-[n+]2c(C)cc(/C=C3\Sc4ccccc4N3C)cc2C)cc1,-3,20,-40,4610,4,68*,
O=S(=O)(Nc1ccon1)c1ccc(F)c(F)c1,-2,1,-1,5753,6,0,
CCOC(=O)C1CCCN(CC(O)COC(c2ccccc2)c2ccccc2)C1 (configuration not stated),4,2,3,4886,2,1,
COC(=O)c1cc(-c2ccccc2)sc1N,51*,-3,9,3458,13,0,SARS 3CLpro inh-2=3
Cc1ccc(S(=O)(=O)N2CCC[C@H]2C(=O)NC2CCCCC2)cc1,.,2,5,3670,.,0,
CCC(=O)N1CCc2cc(S(=O)(=O)CCC(=O)N3CCN(c4ccc(C(C)=O)cc4)CC3)ccc21,-7,0,-4,5947,-26,-2,
SMILES,SARS 3CLpro inh-1,Anthrax LF prot,BoNT F protease,Autofluor counter,DUSP3 inh,BoNT-A LC inh2,others
CCOC(=O)c1c(C)n(S(=O)(=O)c2ccc(C)cc2)c2ccc(O)c(C(=O)O)c12,13*,-1,11,5184,32,1,SARS 3CLpro inh-2=1
COc1ccc(S(=O)(=O)N2CCN(C(=O)Nc3ccccc3OC)CC2)cc1,13*,0,0,6058,6,0,SARS 3CLpro inh-2=-2
Cc1c(Cl)cccc1N1C(=O)CC(Sc2ccccc2N)C1=O (configuration not stated),.,4,3,3459,.,0,
O=C1/C(=C/c2cccc(Cl)c2)SC(=S)N1CCC(=O)N1CCCCC1CCO (configuration not stated),14*,-1,3,5484,-12,0,SARS 3CLpro inh-2=3
COCCNC(=O)C(c1ccc(C)o1)N(C(=O)Cn1nnc2ccccc21)c1ccccc1 (configuration not stated),14*,1,-1,2392,4,0,SARS 3CLpro inh-2=4
CCc1cc(C(=O)c2ccc(C)cc2)c(NC(=O)CCl)s1,20*,-2,-4,2104,-4,0,SARS 3CLpro inh-2=44*
Cc1ccc(S(=O)(=O)N[C@H](C(=O)NCC2CCC(C(=O)O)CC2)C(C)C)cc1 (some centres not stated),1,-7,-7,3706,-8,0,
CC(=O)Nc1ccc(NC(=O)C/C(C)=N/NC(=O)COc2cc(C)c(Br)cc2Br)cc1,16*,-7,-10,3719,20,-2,SARS 3CLpro inh-2=1
Cc1ccccc1NC(=O)CSCc1cc(=O)n2ccsc2n1,-5,-2,2,5538,-25,1,
CCc1ccc(N(C(=O)c2ccco2)C(C(=O)NC2CCCC2)c2cccnc2)cc1 (configuration not stated),16*,-2,-14,4411,6,-6,SARS 3CLpro inh-2=9
COc1ccc(Nc2ccccc2)c(C)c1,1,-2,-2,22653*,0,2,
C=CCc1cccc2cc(C(=O)NC(C)(C)C)c(=O)oc12,2,-1,-10,2128,-2,0,
O=C1C2C3C=CC(C3)C2C(=O)N1/N=C/c1ccc(-c2ccccc2[N+](=O)[O-])o1 (configuration not stated),12*,-9,-5,7072,5,1,SARS 3CLpro inh-2=-5
COc1ccc(N2c3ccccc3CN(Cc3ccccc3)CC2Cc2cc(OC)c(OC)c(OC)c2)cc1 (configuration not stated),.,-13,-2,3808,.,-1,
COc1ccc(CC(=O)Nn2c(-c3ccccc3)nc3ccccc3c2=O)cc1,3,1,-13,1996,-4,-1,
Cc1ccc(CN(C(=O)Cn2nnc3ccccc32)C(C(=O)NCc2ccco2)c2cccs2)cc1 (configuration not stated),25*,-4,7,4406,1,0,SARS 3CLpro inh-2=19*
CCC(=O)N1c2ccccc2NC2=C(C(=O)CCC2)C1c1ccccc1 (configuration not stated),1,-3,-9,8244,-17,-1,
CCC(=O)N(CCc1ccccc1)Cc1cc2cc(OC)ccc2[nH]c1=O,-1,-2,-1,4673,32,-1,
COCCN(C(=O)COC(=O)c1ccc(C=O)cc1)c1c(N)n(Cc2ccccc2)c(=O)[nH]c1=O,2,4,4,5366,24,0,
CCOC(=O)C1CCCN(C(=O)Cn2nc(C)n3c(cc4c(OC)cccc43)c2=O)C1 (configuration not stated),-5,5,0,4343,-15,1,
O=C(COc1ccccc1Cl)NCCC1=CCCCC1,2,2,-3,2364,5,-1,
S=C(Nc1ccccn1)Nc1ccccc1Cl,-2,-1,-6,5504,8,0,
